TDP1 cell CPT = growth inhibition of DT40 Tdp1-/-;hTDP1 cells with camptothecin (screen for TDP1 inhibitors) | chicken DT40 Tdp1-/-;hTDP1 cells + 20 nM CPT, ATP luminescence, 48 h | AID 686979 | 420,000 compounds, 12% hits | Potency, µM (series often up to 46.2 µM), for inactives: top-dose activity change, negative = growth inhibition, most hits filed as inhibitors; note: potency is the fitted concentration of half-maximal effect; nearly all actives have a fitted effect of over 55% in size
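Cell growth measured by CellTiter-Glo luminescence after a minimum 48 h, 37 C compound exposure with 20 nM CPT in Tdp1-knockout DT40 cells stably expressing hTDP1, seeded 400/well; qHTS titration format.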
HT1080 IDH1KD tx = toxicity to HT-1080 IDH1 knockdown cells (counter line) | 360,000 compounds, 2% hits | AID 686971 | HT-1080 IDH1 knockdown viability, ATP luminescence, 48 h | Potency, µM (top dose mostly 46.1 µM), inactives show at the top dose activity, negative = toxicity, hits mostly cytotoxic;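 note: potency is the fitted concentration of half-maximal effect; 0% = DMSO wells and -100% = cell-free medium wells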
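After a 2 h attachment period, IDH1KD HT-1080 cells took pin-transferred compound for 48 h at 37 °C; ATP-based luminescence after 10 min room-temperature reagent incubation reported viability.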
HT1080NT lethal = kills 2HG-producing HT-1080-NT fibrosarcoma cells; 360,000 compounds, 1.6% hits; AID 686970; HT-1080-NT fibrosarcoma viability, CellTiter-Glo ATP luminescence, 48 h; Potency, µM (series often up to 46.1 µM), without a hit: at the top dose activity, negative = less viability, most hits filed as cytotoxic;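 note: NT is the 2HG producing partner of a matched IDH1 knockdown line; potency is the fitted concentration of half-maximal effect; 0% = DMSO-treated cells and -100% = media-only wells without cells; nearly all actives have a fitted effect of over 55% in size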
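750 cells/well, RPMI + 5% FBS; 2 h settle, compound pin-transfer, 48 h at 37 degrees C. CellTiter-Glo 10 min RT, luminescence. Normalized to DMSO and media-only wells.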
TDP1 cell noCPT = qHTS for Inhibitors of human tyrosyl-DNA phosphodiesterase 1 (TDP1): qHTS in cells in absence of CPT; DT40 Tdp1-/- hTDP1 cells, no CPT, ATP luminescence, 48 h; Potency, µM (titrated, usually from 46.2 µM), inactives show top-dose activity change, negative = growth inhibition, most hits filed as inhibitors; 420,000 compounds, 15% hits; note: potency is the fitted concentration of half-maximal effect; nearly all actives have a fitted effect of over 55% in size
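Compound effects on proliferation are scored in DT40 Tdp1-/-;hTDP1 cells in the absence of CPT. ATP levels (CellTiter-Glo luminescence) are recorded after a ≥48 hr, 37 °C incubation.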
IL-1B inflam inh = inflammasome signaling inhibition, IL-1 beta readout; THP-1 LPS/ATP IL-1B secretion, AlphaLISA, 16 h; active compounds read low; activity change, % at 57.5 µM; 360,000 compounds, 4.7% hits; in the data active = activity change below about -50%; inconclusive = mostly about -30% to -49%
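Secreted IL-1B measured by AlphaLISA bead assay after 16 h compound exposure of THP-1 cells; compounds (final up to 57.5 uM) added 1 h before LPS (250 ng/mL) and ATP (1.25 mM) stimulation; lower signal means less secretion.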
The depositor's hits bear a star; ? = inconclusive; nt = not tested or not shown. Sampled rows, rich in hits. Any-hit rate of the full collection: about 19%. Unless noted, calls come from the whole dose curve; as a rule, active = well fitted curve in the direction sought with a large enough effect; inconclusive = small, poorly fitted or top-dose-only effect, or another doubt; inactive = no such curve, though single readings can be large; an effect the other way counts as inactive or inconclusive. Unless noted, % is set by controls: 0 for no effect and ±100 for the full control effect.

SMILES | TDP1 cell CPT | HT1080 IDH1KD tx | HT1080NT lethal | TDP1 cell noCPT | IL-1B inflam inh
NS(=O)(=O)c1ccc(CCNc2ccn3nc(-c4ccc(OCCN5CCOCC5)cc4)cc3n2)cc1 | 18µM* | -15% | ? | 15µM* | -11
CCCCc1ccc2nc(NC(=O)OC)[nH]c2c1 | 0.072µM* | nt | nt | 0.057µM* | nt
O=S(=O)(c1ccc(Cl)cc1)N1CCCc2ccccc21 | -21% | 1% | 3% | -25% | 22
COc1ccc(CN(C)C(=O)CSc2nnc(C3CC3)n2C2CC2)cc1 | -25% | 0% | -5% | 3% | -2
CCCCCCC[C@@H](C/C=C/CCC(=O)N(C)C/C(=C/Cl)C/C(=C\C(=O)N1C[C@H](O)CC1=O)OC)OC | 9.2µM* | ? | 23µM* | 9.2µM* | -71*
COc1ccc(C(=O)c2cccc(C(=O)c3ccc(OC)c(C)c3)c2)cc1C | -18% | 0% | 12% | -22% | 13
COc1ccc(S(=O)(=O)N(C)CC(=O)N2CCN(c3ccccc3)CC2)cc1 | -7% | 12% | 11% | -23% | -15
Clc1ccc(OCCN2CCCCC2)c(Cl)c1 | -8% | ? | -4% | -21% | -13
Cc1oc2c(C)c3oc(=O)c(CCC(=O)N4C[C@H]5C[C@@H](C4)c4cccc(=O)n4C5)c(C)c3cc2c1C | ? | -1% | 2% | ? | ?
O=C(c1cc(-c2ccncc2)nc2ccccc12)N1CCN(c2ccccn2)CC1 | 8.9µM* | 5.6µM* | 7.9µM* | 11µM* | 8
COc1cc(CNC2CCCCC2OC)cc(OC)c1OC (stereo unspecified) | 22% | 2% | -8% | 8% | 8
CCN(CC)CCCN(C(=O)c1ccc(Br)cc1)c1nc(-c2ccc(OC)cc2)cs1 | -104% | ? | ? | ? | -81*
CCCNC(=O)NC(=O)CSc1ccc2c(c1)OCCO2 | -10% | -3% | -5% | -18% | 16
Cc1ccc(NC(=O)C2CCCN2S(=O)(=O)c2ccc(F)cc2)c(C)c1 (stereo unspecified) | -14% | 1% | 2% | -30% | 13
COc1ccc(NC(=S)NC2CCCCC2)cn1 | 7% | -12% | 9% | -9% | -1
O=c1[nH]c2cc3c(cc2cc1CN(CCCO)Cc1nnnn1Cc1ccc(F)cc1)OCO3 | ? | -8% | -3% | 12µM* | -8
COc1ccc2c(c1)-c1ccccc1S(=O)(=O)N2C | ? | -2% | -2% | ? | 29
Cc1cc(NC(=O)C2CCCC2)n(-c2nc3ccccc3[nH]2)n1 | 18µM* | 4µM* | 7.9µM* | ? | -16
CCOc1ccc(-c2nc(C#N)c(NCCCOC)o2)cc1 | 8.2µM* | nt | nt | 6.5µM* | nt
O=C1Nc2cc(Cl)ccc2Oc2cc(Oc3ccccc3)ccc21 | ? | nt | nt | 21µM* | nt
CC(=O)c1ccc(OCC(=O)Nc2cccc(S(=O)(=O)N3CCCC3)c2)cc1 | 8.2µM* | -17% | 16µM* | 9.2µM* | -5
COc1ccc2ccccc2c1CN1CCN(C(=O)c2ccco2)CC1 | 18µM* | -25% | -11% | 15µM* | -52*
COc1cc(-c2noc(C)c2C(=O)NCC[C@@H]2CCCN2C)cc(OC)c1OC | -5% | -3% | -1% | -10% | -5
Oc1ccccc1/C=N/Nc1nccnc1Cl | 4.6µM* | ? | ? | 2.9µM* | 111
O=C(O)C[C@H]1c2ccc(C(F)(F)F)cc2S(=O)(=O)N1Cc1ccccc1 | 1% | 2% | 1% | -15% | 37
CC1CCN(S(=O)(=O)c2ccc(NC(=O)CNC3CCCCC3)cc2)CC1 | ? | -3% | -2% | ? | -87*
CCOC(=O)c1c(-c2ccc(F)cc2)csc1NC(=O)CN1C(=O)NC2(CCCCC2C)C1=O (stereo unspecified) | 21µM* | ? | -28% | ? | 15
O=C1CC(c2nnc(Cc3ccc(F)cc3)o2)CN1c1ccccc1 (stereo unspecified) | 6% | nt | nt | -3% | nt

Bioassay records: PubChem, National Center for Advancing Translational Sciences (NCATS)
